Laboratory results: PubChem BioAssay AID1347426 (Functional Genomics Laboratory (NCATS/FGL), 2020)
Out of some 31,000 sequences screened, about 1,400 (4.5%) were called active. Shown is part of a subset that was picked to be rich in actives. Unmarked numbers belong to inactive results.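 Rule for the calls: active = median seed-adjusted z-score above 1 or below -1; inactive = the rest.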

Experiment: Novel Modifiers of Survival Motor Neuron (SMN) Protein: Gene Identification via Genome-wide siRNA Screen;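 note: luminescence tracks full-length SMN protein made from the SMN2 reporter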
Conditions: HEK293T SMN2-luciferase reporter, siRNA knockdown, 72 h; actives lie on both sides
Summary of the method: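 Steps: spot 1 pmol siRNA, add Lipofectamine RNAiMax in serum-free DMEM, seed HEK293T SMN2–luciferase reporter cells; incubate 72 h at 37 °C; add ONE-Glo; normalize luminescence to control siRNA, log10, MAD. Candidates: |MAD| > 1.0.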

Sequence | median seed-adjusted z-score
CAAGGAGUUUUACCCAGUATT against CYP4Z1 | -0.139
AGGAGCUUGUUGAUCCCUATT against SLC7A8 | -0.134
GGUGUGCGGUUCAUCUUCATT against ILVBL | 0.343
CCACCAGCGUGAUCAUUGUTT against GALNT6 | -0.287
GAGUGCAAUUGGAACCUGATT against ARHGAP30 | 0.0946
CAGACUAAACUAUAGCGAUTT against SENP6 | -1.03 (active)
CUUCAGUACCUUAUCAUUATT against ST6GALNAC5 | -0.0321
GCAGUACGGAAGCUACCGATT against SS18L1 | -0.174
CUACCUUACUUUAACAUUATT against KCNS3 | 0.103
GAUACGUACUAUGACCGAATT against TGM7 | 0.244
GCACUUGUAAGAACUGGUATT against POSTN | -0.45
CAAAUACAGUGAGGACAUUTT against GPR83 | 0.105
CUGUUUGGUUUAUUCGAUUTT against ZW10 | 0.199
GAGAUAGACUUGCUGAGCATT against TRIP6 | 1.03 (active)
GGCUCAUAAUGGAGCAGGUTT against TIMM13 | -0.422
GGUCAGAGACCAUCCAGAATT against GFRA4 | -1.59 (active)
CCUGGAUUACAUCUACUUATT against EPHB6 | -0.0275
GACUGGAGAUAUCAAGGAATT against SQLE | -1.14 (active)
GCAGAGUCAUGACCAGGGATT against CHST6 | 0.372
GAGUUGAAGUUAAAGUAAATT against MORF4 | 0.0121
GCUGAUCUAUCACAAACCATT against SERPINA2 | 0.285
CAAUAGCUGAAAUAAUAGATT against KPNA3 | 0.383

Sequence | median seed-adjusted z-score
AAAAGACCGUCAACCCUUATT against A2BP1 | 1.17 (active)
GGUGGUCUCUUUAUAAUGATT against PHAX | -0.0716
GAGUAUCCAUCGGUAUCUATT against ZBTB11 | -0.105
GUCUUGACCUUGAACGCAATT against VIM | 0.431
GACACGAUUCUUUACCAAATT against CHEK1 | -5.1 (active)
CUUUCAUCUCUAAAACUGATT against LHX3 | 0.622
CAAUCGUCCAAUGAUCUUATT against PCDHB1 | 0.342
GGAAUGAUACCAUACCGAATT against NUP93 | 1.01 (active)
AAACAACUCGAUUUCGAAATT against PCDHB13 | -0.293
GAAAUCUUCUUACGAAAAATT against XPO7 | 0.546
AGGCAUUCCUCGGAAGUCATT against SMAD7 | -0.25
UCUUCACCGUGUGCCUAGATT against CRAT | -1.42 (active)
GGAACAAACCCUUAGCUAATT against SLITRK1 | 0.215
GUAUAUAAACAGACAAUGATT against DNAJC8 | -1.62 (active)
GGAUGAUCAUGAGCGGCAATT against PHKG1 | -0.153
CGUUCGGUCUGACGCAGUATT against LRP5 | -1 (active)
AGGACGGUGCAGUACAGAATT against ZBTB46 | 0.0546
GGAGGUGUUUUGUUCGGAUTT against SV2C | 0.183
CCACUUUAAUAAACGUGCUTT against TIMM10 | 0.0738
GCUCCUGUAUGAAUGCAAUTT against FBP2 | 0
GGAGCUCUGUUGUGGAGAATT against FCGRT | -0.00396
CCCUGACUCUUGGAUAUGATT against MEOX1 | 0.0171

Sequence | median seed-adjusted z-score
AGACAGCUGCGAAUCUGGATT against MEFV | 0
CUGUACAACGUCAACCUCATT against SCNN1D | -1.8 (active)
GGACAGACACGUCAGCAAATT against TMEM171 | 0.278
GGAUCUUCGUGAAGUAUUUTT against TRA2A | -0.187
GAUAAUUCCAUGACAUUAUTT against CYP39A1 | 0.196
GAAACUUCCUAAGUCGAAATT against FAM57A | 0.0434
GGAACUUACGAUGCAGGAATT against GALNT13 | -0.0149
CUUUGUCAGAGAUCACUUATT against PIPOX | 1.06 (active)
GAAAAUCUAUCAGAACAUUTT against RAB14 | -0.0567
GCAUCUCUAUUGUAGCCCUTT against GHRHR | 0
CGAAGGAUAUCUAUCAUCATT against NXF1 | -4.46 (active)
GAGUGGACUGUGGAAGAUATT against RCOR1 | -1.13 (active)
CCACGUGAUAAAUCAAGAATT against PRPF4B | -2.29 (active)
GUAGGAUUGUUUAGUGUAATT against CACNA1D | -0.0856
GGGUAGGUGAUAUCCAUAUTT against ZBTB5 | 0.314
GUACCUCGUAAAUCACGAATT against NFAT5 | 0.106
GGACAAGGCUAACAUCCCATT against HMGA1 | 0.557
CGACCUACCGAGAAGAAAATT against GJB3 | -0.198
GGGUACAAGUUACCUAAUATT against TDRD6 | 0
CGACAUAACUAUGUUCGGATT against ETF1 | -1.12 (active)
GUACAAUACAAACACUUAATT against ORC4L | -0.286
GGAUCGACCCAACCUAUGUTT against XYLT2 | 0.148

Sequence | median seed-adjusted z-score
CACUGACACUUACAAUGAATT against UGT3A1 | 0.864
GGUUCUGACAGACAAUGGATT against DPT | 0.073
GAAUGAAUUCUCUACUCUATT against ERBB3 | -0.561
CCAUAACCGCCACACCCUUTT against GPR153 | -1.08 (active)
CCAAUGCCCAGAUUAUGUATT against CELSR2 | -0.493
GGAUACUUCAGGACUAGAATT against PNN | 1.29 (active)
GCAAAACCCUGGAAGGAUATT against KCTD11 | 0.374
UCAAUAAACUGCACGAAUATT against HS3ST1 | 1.21 (active)
GGACACAUCUCGGACAGCATT against KLK9 | -0.476
CUGUGAUUGUAGUAGAUCATT against SLC19A3 | -0.0232
CCCGGAUUGUUCCUACUGATT against ALG9 | -0.267
GGGACUUUUGCAAAGGAAATT against CLEC5A | -1.07 (active)
CAUCCGUUCCAUACAUGUATT against AEBP2 | -0.212
AAGACGAACUUGAGCUGGATT against MAPK8IP1 | 0.576
GACCUUACGAGGUUUCUAATT against TSNAX | 0.514
GCCCAUUGACUAUUACUUUTT against AR | -0.559
CAAGGUCAAGUGCGAGAAATT against MAFB | 0.674
GUAUAAUCCUCAGAGCAAATT against CXXC1 | -0.841
GGACAAUCCUUUCAUUAAUTT against HTR3C | -0.221
GGCUCUACGGUUUCAAGAUTT against CSNK2B | -1.62 (active)
CCACAAAGACCGUCGCUUUTT against RHOBTB2 | -0.139
GAUCUGGUCGAGUUUAAAATT against NAT2 | -0.0495

Sequence | median seed-adjusted z-score
GAUAUUUGCCUAUGCCUUUTT against ZMYND19 | 0.369
GGUUAAAGGUUAUGGUCCATT against PROSC | 0.173
GCCGAACUAUCUGAGAAUATT against PCDH1 | -0.514
CCCAGUCAAUCAAAGGAAATT against CD3G | -0.0274
AGAGAGCUCCGAACCUUCUTT against ICAM5 | -1 (active)
GGGACAGGCUGCAAAGAAATT against AARS2 | -0.52
GGAGAUACCAGGAACCCAATT against SLC7A13 | 0.121
GACCGUACGAGGCAAGUAATT against PAX1 | -0.111
AGGCCGUGCUCUUCACCUATT against FAAH | 0.373
CCCGGAGAAUUCUCAAUGATT against NENF | -0.778
CCACUGUCCUGUUUGAGAUTT against FKBP6 | -1.12 (active)
CUCUAGUCGCGUCAAGUUUTT against NISCH | -0.0757
GGACAGAGGGCAACUAUAATT against KCNV2 | -1.13 (active)
CAGAUGACUUCAGAACCAATT against KRT33B | 0.04
GAGAGAUUGUGAUUGGAGATT against BHMT | 0
CACUGAAGCUGUACAACAATT against TSHR | 0.851
CCCAGGAAGUUCUACUACATT against HS6ST1 | -0.436
CUGCUAGUCUGUCUCCAAATT against SPINK7 | -0.409
AGAAUUCUUCGAUCACAAATT against KCNMB3 | 0.513
GGAGCUUCAGGUUGUCCGATT against RPUSD3 | 0.303
